# Experimental data as given in PMC4336329 (PLoS ONE, 2015).
# About 14,000 (4.5%) of roughly 310,000 compounds showed an effect of 50% or more. Effects have a minus sign here. This is one part of a sample in which strong results are shown more often than they occur.
# Target: human ether-à-go-go-related gene (hERG) potassium channel (human, UniProt Q12809)
# Assay: primary screen, population patch clamp on CHO cells stably expressing hERG; higher = less effect of the substance
# Method: Briefly, Chinese hamster ovary (CHO) cells stably expressing the hERG channel were dislodged from tissue culture flasks and dispensed into PPC plates. […] During the recording, background leak currents were estimated by a 100 ms step to -80 mV from an initial holding potential of -70 mV and subtracted from the subsequent current measurement. The campaign was conducted in two phases using slight differences in recording protocol. In the first phase, the initial voltage pulse used a 100 ms step to -30 mV from a holding potential of -70 mV, a 2 s conditioning step to +25 mV, and a 2 s test step to -30 mV. During the second phase of the screen, the potential during the conditioning step was raised to +45 mV. In both phases of the campaign, a secondary voltage pulse was applied using the same parameters as the second phase initial pulse. The initial and secondary pulses were applied in the absence of compound, and upon application of 1 μM and 10 μM test concentrations. […]
# 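Further: peak tail current of the secondary pulse compared with the same well before compound.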
# Chain of human ether-à-go-go-related gene (hERG) potassium channel (Q12809 whole entry, looked up): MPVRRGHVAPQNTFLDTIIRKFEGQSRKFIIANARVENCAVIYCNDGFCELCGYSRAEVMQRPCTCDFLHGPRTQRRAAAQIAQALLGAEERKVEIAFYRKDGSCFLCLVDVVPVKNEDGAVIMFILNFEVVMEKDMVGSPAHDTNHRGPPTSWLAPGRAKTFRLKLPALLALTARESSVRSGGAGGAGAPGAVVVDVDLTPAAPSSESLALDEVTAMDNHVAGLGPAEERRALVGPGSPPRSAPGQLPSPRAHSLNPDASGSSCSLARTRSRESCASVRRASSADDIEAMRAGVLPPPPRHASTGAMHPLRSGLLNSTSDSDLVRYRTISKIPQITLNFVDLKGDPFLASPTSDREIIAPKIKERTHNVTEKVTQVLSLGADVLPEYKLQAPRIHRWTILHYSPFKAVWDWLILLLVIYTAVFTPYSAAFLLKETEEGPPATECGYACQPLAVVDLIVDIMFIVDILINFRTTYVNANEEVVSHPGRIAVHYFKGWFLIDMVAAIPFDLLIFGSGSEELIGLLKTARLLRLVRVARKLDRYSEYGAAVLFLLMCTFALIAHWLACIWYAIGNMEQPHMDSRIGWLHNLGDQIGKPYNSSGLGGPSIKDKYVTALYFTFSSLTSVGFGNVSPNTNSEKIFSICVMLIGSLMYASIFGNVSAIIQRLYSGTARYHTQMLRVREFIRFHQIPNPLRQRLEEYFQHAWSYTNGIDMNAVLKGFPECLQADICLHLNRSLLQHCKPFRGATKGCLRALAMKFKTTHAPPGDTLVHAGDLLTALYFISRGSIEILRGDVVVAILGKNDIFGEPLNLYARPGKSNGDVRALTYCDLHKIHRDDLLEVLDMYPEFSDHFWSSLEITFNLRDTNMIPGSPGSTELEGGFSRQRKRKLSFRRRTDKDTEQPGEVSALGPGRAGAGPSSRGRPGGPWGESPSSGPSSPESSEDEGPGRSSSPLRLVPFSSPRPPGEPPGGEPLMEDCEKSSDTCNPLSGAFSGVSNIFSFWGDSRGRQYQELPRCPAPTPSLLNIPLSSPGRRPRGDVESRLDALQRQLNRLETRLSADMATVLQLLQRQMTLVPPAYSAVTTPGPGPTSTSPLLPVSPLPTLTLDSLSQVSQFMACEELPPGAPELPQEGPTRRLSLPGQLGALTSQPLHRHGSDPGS
row,Structure (SMILES),"hERG current change (%, negative = inhibition) at 10uM [%]"
1,Cc1ccnc(NC(=O)CCC(=O)N(CC(=O)NC(C)(C)C)c2ccc3c(c2)OCCO3)c1,17.8
2,Cc1nn(-c2ccccc2)c(C)c1/C=N/NC(=O)CSc1nnc(SCc2cccc3ccccc23)s1,6.33
3,O=C(c1ccc(CS(=O)c2ccccc2Cl)o1)N1CCN(c2ccccc2)CC1 (stereo not shown),-38.2
4,CCOC(=O)N1CCN(C(=O)Nc2cccc(Cl)c2)CC1,2.81
5,CC1CCCCN1C(=S)NC(=O)c1cc(Br)ccc1Cl (stereo not shown),4.09
6,CCN1CCN(c2ncnc3sc(C(=O)Nc4ccccc4F)c(C)c23)CC1,-67
7,CN(C)S(=O)(=O)c1ccc(Cl)c(C(=O)NC2CCCCCCC2)c1,7.33
8,O=C(Nc1cccc(C(=O)O)c1)/C(=C/c1ccc([N+](=O)[O-])cc1)NC(=O)c1ccccc1,-5.36
9,O=C(NCCCN1CCOCC1)c1cccc(S(=O)(=O)N2CCc3ccccc3C2)c1,-17
10,Cc1c(OC(C)C(=O)NCC(O)c2ccccc2)ccc2c3c(c(=O)oc12)CCC3 (stereo not shown),-13.3
11,COc1ccc2c(c1)c(C(O)CN1CCC(Cc3ccccc3)CC1)c(C)n2C (stereo not shown),-71
12,Cc1ccc2oc(=O)c3cc(C(=O)NCCCN4CCCCCC4)sc3c2c1,-40.2
13,COc1ccc2c(=O)c3c(=O)n(Cc4ccco4)c(-c4cc(OC)c(OC)c(OC)c4)nc3oc2c1,-16
14,Cc1ccc(/C=N/Nc2nc(C(C)(C)C)cs2)o1.Cl,-22.5
15,N#CC(C(=O)OC1CCCCC1)c1nc2ccccc2nc1N1CCOCC1 (stereo not shown),-36.8
16,CC1(C)NC(=O)N(CC(=O)O)C1=O,18
17,Cc1cc(NC(=O)c2cccc(S(=O)(=O)N3CCCCCC3)c2)n(-c2ccccn2)n1,13.4
18,Cc1cc(N2CCN(S(=O)(=O)c3ccc(Cl)cc3)CC2)c2ccccc2n1,-77.8
19,COc1cccc(OCc2cc(C(=O)NCCN3CCCCC3CO)no2)c1 (stereo not shown),2.5
20,O=C(CSc1nnc2c(Cl)cc(C(F)(F)F)cn12)NCc1ccc(F)cc1,-4.27
21,CC1CCN(CCOCCOc2ccccc2Br)CC1,-30.1
22,CCN(C(=O)CN1C(=O)NC(c2ccccc2)(c2ccc(C)c(C)c2)C1=O)C1CCS(=O)(=O)C1 (stereo not shown),-53.4

row,Structure (SMILES),"hERG current change (%, negative = inhibition) at 10uM [%]"
1,Cc1ccc2cc(CN(CC3CCCO3)C(=S)Nc3ccccc3)c(=O)[nH]c2c1 (stereo not shown),-37
2,CCCOc1ccccc1C1NC(=O)NC(C)=C1C(=O)OCc1ccccc1 (stereo not shown),6.23
3,CCOC(=O)CN1C(=N)N(c2nc(NC(C)C)nc(NC(C)C)n2)CC1=O,-73.8
4,CCCn1c(CCNC(=O)c2cccs2)nc2ccccc21,-36.1
5,CN(C)c1ccc2c(O)cc(=O)n(C)c2c1,6.76
6,Cc1nc(COC(=O)c2c(C)nn(-c3ccccc3)c2C)cs1,-2.05
7,O=C(NN1C(=O)c2ccccc2NC1c1ccco1)c1ccccc1 (stereo not shown),-0.469
8,COc1cc(C(=O)Nc2ccccc2N2CCOCC2)ccc1OCc1c(C)noc1C,-28.8
9,Cc1ccc2c(c1)-c1ncc(C(=O)c3cc(Br)ccc3O)cc1CO2,15.7
10,COc1ccccc1OCCCCCCN1CCN(C)CC1.O=C(O)C(=O)O,-5.83
11,Cc1nc(Nc2ccc(C(=O)O)cc2)sc1-c1ccccc1,-76.5
12,Cc1ccc(CNc2nc(-c3cccnc3)nc3ccccc23)cc1,8.72
13,CS(=O)(=O)N(CC(=O)N1CCCCCC1)c1cccc([N+](=O)[O-])c1,-32.7
14,Cl.Fc1ccc(COc2ccc(Br)cc2CNCC2CCCO2)cc1 (stereo not shown),-63.5
15,COc1ccccc1-c1ccc(SCC(=O)NC2CCCCC2)nn1,-72
16,COc1cccc(CC2(CO)CCN(C(=O)NCCc3ccccc3)CC2)c1,0.136
17,COc1ccccc1OCc1cc(C(=O)N2CCCC(OCc3cccnc3)C2)no1 (stereo not shown),-22
18,Oc1ccc(N2CCN(c3nc(-c4cccs4)nc4ccccc34)CC2)cc1,16.5
19,Br.CCCCn1c(=N)n(CC(=O)C(C)(C)C)c2ccccc21,-55
20,CCOC(=O)C1(Cc2ccccc2)CCCN(C(=O)C=C(C)C)C1 (stereo not shown),13.2
21,COc1ccc(CN2CCN(c3ccccn3)CC2)cc1OCc1ccccc1,-67.9
22,O=C(NCc1cccnc1)C1CCC(CNS(=O)(=O)c2cccc3nsnc23)CC1 (stereo not shown),-9.63

row,Structure (SMILES),"hERG current change (%, negative = inhibition) at 10uM [%]"
1,CC(=O)OCC(=O)[C@@]1(OC(C)=O)[C@@H](C)C[C@H]2[C@@H]3C[C@H](F)C4=CC(=O)C=C[C@]4(C)[C@@]3(F)[C@@H](O)C[C@@]21C,-15.1
2,Cc1ccc(-c2nc3c(c(=O)c4ccccc4n3C)c(=O)n2Cc2ccco2)cc1,2.18
3,CCOC(=O)Nc1ccc(S(=O)(=O)N2CCOCC2)cc1,6.38
4,COc1ccc(CNC[C@@H](CCCCN(C)Cc2ccc(OC)cc2)N2C[C@H](c3ccccc3)N(CCc3ccc(Cl)c(Cl)c3)C(=O)C2=O)cc1,-80.3
5,CCOC(=O)c1sc(NC(=O)CCN2CCOCC2)c(C(=O)OCC)c1C,-2.58
6,Cc1ccc(OCC(=O)NCCO)c(Br)c1,14.3
7,COc1ccc(N2CCN(C(=O)Nc3ccccc3Cl)CC2)cc1,4.49
8,O=C(Nc1ccnn1C1CCN(Cc2cccc(OCCO)c2)CC1)C1CCCC1,-24.8
9,Cc1c(NC(=O)CN2CCN(c3ccc([N+](=O)[O-])cc3)CC2)c(=O)n(-c2ccccc2)n1C,-50.1
10,Cc1ccc(NC(=S)N(CCN(C)C)Cc2cc3cccc(C)c3[nH]c2=O)cc1,-55.6
11,Cc1ccc(-c2nnc3n2N=C(c2ccccc2)CS3)cc1,3.15
12,Cc1cccc(C)c1NC(=O)CN(c1ccccn1)S(=O)(=O)c1ccc(F)cc1,19.1
13,CCOc1nc(NCCN2CCOCC2)nc(Nc2ccc([N+](=O)[O-])cc2)n1,-93.1
14,OCC1(Cc2ccccc2)CCN(Cc2cnc(-c3ccc(Cl)cc3)nc2)CC1,-47.1
15,O=C(COC(=O)c1cccc([N+](=O)[O-])c1)NCC1CCCO1 (stereo not shown),8.06
16,Cc1ccccc1C(=O)N1CCN(c2ccc([N+](=O)[O-])c(NCc3cccnc3)c2)CC1,-27
17,Cc1nn(C(C)C(=O)NC2CCC(C)CC2)c(=O)c2nn(-c3ccccc3)c(C)c12 (stereo not shown),-28.3
18,CN1C(=O)C(=O)/C(=C(/O)c2ccc(Br)cc2)C1c1ccccc1F (stereo not shown),8.71
19,Cc1[nH]n(-c2ccccc2)c(=O)c1-c1ccc(Cl)cc1,9.3
20,CCN1CCCC1CNC(=O)c1ccc2c(c1)NC(=O)/C(=C\c1ccc(C)cc1)S2 (stereo not shown),-42.4
21,CCCCN(C(=O)c1ccc2c(c1)OCO2)c1c(N)n(CCCC)c(=O)[nH]c1=O,25.7
22,O=[N+]([O-])c1ccc(NC2CCN(Cc3ccccc3)CC2)c2ccncc12,6.01

row,Structure (SMILES),"hERG current change (%, negative = inhibition) at 10uM [%]"
1,Clc1ccc2nc(C3CCN(Cc4nnnn4C4CCCCC4)CC3)[nH]c2c1,-59.2
2,COc1ccc(NC(=O)c2sccc2OS(=O)(=O)N(C)C)cc1,11.2
3,O=C(CN1CCN(c2ccccn2)CC1)Nc1ccc(OC(F)(F)F)cc1,-29.9
4,O=C(NCC1CCCO1)c1onc(CSc2cccc3ccccc23)c1C(=O)O (stereo not shown),14.4
5,CCN(CC)CCNC(=O)c1ccc(NC(=O)c2cn(-c3ccccc3)nc2-c2cccs2)cc1,-32.7
6,CCn1c2ccccc2c2nnc(SCC(=O)N(C)C3CCS(=O)(=O)C3)nc21 (stereo not shown),-21
7,O=C(O)C1=C[C@@H](C2CCCCC2)C[C@@H](OCCCCO)O1,9.42
8,O=C(O)c1cc(N/N=C/c2c[nH]c3ccccc23)ccc1Cl,10.3
9,CCCc1nnc(NC(=O)CN2CCN(C)CC2)s1.Cl,-1.91
10,Cc1nc2ccc([N+](=O)[O-])cc2c(=O)n1Cc1ccc(F)cc1,-26.2
11,Cn1cc(C(c2ccccn2)c2cn(C)c3ccccc23)c2ccccc21,8.3
12,Fc1ccc(-n2cc(-c3ccccc3)[n+]3c2SCC3)cc1.[Br-],-22.7
13,Cc1ccccc1NC(=O)CSc1nc2ccccc2c(=O)n1C,1.39
14,COc1ccc(N2CCN(C(=O)CCc3nnc4ccc(N5CCC(C)CC5)nn34)CC2)cc1,-66.1
15,O=[N+]([O-])c1ccc(/C=N\N2CCN(c3ccc(Cl)cc3)CC2)cc1,16.8
16,Cc1nc2ccccc2n1C1CCN(Cc2nnnn2CCc2ccccc2)CC1.Cl,-68.6
17,CCN1CCN(C(=S)Nc2ccc3nc(N4CCN(C)CC4)cc(C)c3c2)CC1,-2.94
18,COc1ccc(N(CC(=O)NCc2cccnc2)S(=O)(=O)c2c(C)nn(C)c2C)cc1,3.1
19,COc1ccc(NS(=O)(=O)c2ccc(C)c(C(=O)N(C)CC(=O)Nc3cccc(OC)c3)c2)cc1,-9.42
